PubChem BioAssay (NCI)
About 83,000 compounds went through this panel and 20% of them were active in at least one assay; those are over-represented in the sample as a whole.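 48-hour exposure, single concentration, 96-well plates; percent growth endpoint where 0 means no net growth. Active: below 10.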 The source made the active and inactive calls.

Experiments:
Test in all cases: NCI-60 one-dose screen, 48 h (100 = growth as untreated, 0 = no growth, -100 = all killed)
Conditions in all cases: 10 µM
NCI-H23 lung = test system: NCI-H23 lung
NCI-H226 lung = test system: NCI-H226 lung
NCI-H322M lung = test system: NCI-H322M lung
HOP-62 NSCLC = test system: HOP-62 NSCLC
NCI-H460 lung = test system: NCI-H460 lung
HOP-92 NSCLC = test system: HOP-92 NSCLC
NCI-H522 lung = test system: NCI-H522 lung
A549/ATCC NSCLC = test system: A549/ATCC NSCLC
786-0 renal = test system: 786-0 renal
COLO 205 colon = test system: COLO 205 colon
DU-145 prostate = test system: DU-145 prostate
K-562 leukemia = test system: K-562 leukemia
MALME-3M melanoma = test system: MALME-3M melanoma
MDA-MB-231 breast = test system: MDA-MB-231 breast
RXF 393 renal = test system: RXF 393 renal
SF-268 CNS = test system: SF-268 CNS
SF-295 CNS = test system: SF-295 CNS
SF-539 CNS = test system: SF-539 CNS
UACC-257 melanoma = test system: UACC-257 melanoma
M14 melanoma = test system: M14 melanoma

Measured: growth

O=C1Nc2cc(-c3ccc(NC(=O)c4cccc([N+](=O)[O-])c4)cc3)ccc2/C1=C/c1ccc[nH]1
inactive: NCI-H23 lung 71.6% | NCI-H226 lung 76.7% | NCI-H322M lung 102% | HOP-62 NSCLC 94.9% | NCI-H460 lung 103% | HOP-92 NSCLC 109% | NCI-H522 lung 84.3% | A549/ATCC NSCLC 94.5% | 786-0 renal 103% | COLO 205 colon 42.9% | DU-145 prostate 67.7% | K-562 leukemia 93.7% | MALME-3M melanoma 98.7% | MDA-MB-231 breast 86.6% | RXF 393 renal 83.7% | SF-268 CNS 98.4% | SF-295 CNS 83.5% | SF-539 CNS 89.2% | UACC-257 melanoma 97.1% | M14 melanoma 102%

O=C(c1ccc(Cl)cc1)C1[C@H](c2ccccc2Br)[C@@H](c2ccccc2)NC12C(=O)Nc1ccc(Cl)cc12 (stereo not given in full)
active: NCI-H23 lung -22.3% | NCI-H460 lung -13.5% | NCI-H522 lung 3.07% | COLO 205 colon 8.59% | K-562 leukemia 7.94% | MDA-MB-231 breast 5.9% | RXF 393 renal -33.7%
inactive: NCI-H226 lung 18.9% | NCI-H322M lung 44.7% | HOP-62 NSCLC 38.9% | HOP-92 NSCLC 23% | A549/ATCC NSCLC 19.8% | 786-0 renal 17.6% | DU-145 prostate 29.1% | MALME-3M melanoma 51.8% | SF-268 CNS 23.4% | SF-295 CNS 15.2% | SF-539 CNS 39.7% | UACC-257 melanoma 42.5% | M14 melanoma 25.2%

CC(C)CCSc1nc(NC2CC2)c(C#N)c(-c2ccc(C(C)C)cc2)n1
inactive: NCI-H23 lung 101% | NCI-H226 lung 106% | NCI-H322M lung 113% | HOP-62 NSCLC 94.9% | NCI-H460 lung 120% | HOP-92 NSCLC 114% | NCI-H522 lung 90.7% | A549/ATCC NSCLC 106% | 786-0 renal 93.6% | COLO 205 colon 126% | DU-145 prostate 120% | K-562 leukemia 100% | MALME-3M melanoma 108% | MDA-MB-231 breast 105% | RXF 393 renal 113% | SF-268 CNS 121% | SF-295 CNS 100% | SF-539 CNS 101% | UACC-257 melanoma 103% | M14 melanoma 109%

Cc1ccc(F)cc1N/C=c1\s/c(=C(\C#N)C(=O)Nc2ccccc2)n(-c2ccccc2)c1=O
active: MDA-MB-231 breast 2.68% | RXF 393 renal 6.54%
inactive: NCI-H23 lung 58% | NCI-H226 lung 20.3% | NCI-H322M lung 81.8% | HOP-62 NSCLC 51.8% | NCI-H460 lung 71.7% | HOP-92 NSCLC 27.6% | NCI-H522 lung 74.7% | A549/ATCC NSCLC 37.7% | 786-0 renal 34.6% | COLO 205 colon 99% | DU-145 prostate 54.5% | K-562 leukemia 83.4% | MALME-3M melanoma 53% | SF-268 CNS 69.5% | SF-295 CNS 47.8% | SF-539 CNS 27% | UACC-257 melanoma 99% | M14 melanoma 82.4%

Cc1ccc2nc3c(nc2c1)c1cc(I)ccc1n3CCN(C)C
active: NCI-H460 lung -2.92% | COLO 205 colon -55.8% | K-562 leukemia 4.47% | MALME-3M melanoma 9.73%
inactive: NCI-H23 lung 17.8% | NCI-H226 lung 39.9% | NCI-H322M lung 20% | HOP-62 NSCLC 31.3% | HOP-92 NSCLC 37.2% | NCI-H522 lung 31.4% | A549/ATCC NSCLC 13.5% | 786-0 renal 23.6% | DU-145 prostate 13% | MDA-MB-231 breast 14.8% | RXF 393 renal 29.8% | SF-268 CNS 45.4% | SF-295 CNS 17.3% | SF-539 CNS 26.4% | UACC-257 melanoma 41.9% | M14 melanoma 16.3%

COc1cc2oc(-c3cccc(C(=O)Nc4ccc(Cl)cc4)c3)cc(=O)c2c(OCCNC(=O)CNC(=O)OC(C)(C)C)c1OC
active: RXF 393 renal -17.7%
inactive: NCI-H23 lung 63.8% | NCI-H226 lung 59.7% | NCI-H322M lung 71.6% | HOP-62 NSCLC 74.7% | NCI-H460 lung 76% | HOP-92 NSCLC 54.7% | NCI-H522 lung 45.7% | A549/ATCC NSCLC 53.9% | 786-0 renal 76.1% | COLO 205 colon 56.8% | DU-145 prostate 77.5% | K-562 leukemia 46% | MALME-3M melanoma 65% | MDA-MB-231 breast 30.1% | SF-268 CNS 81.8% | SF-295 CNS 50.6% | SF-539 CNS 67.3% | UACC-257 melanoma 80.8% | M14 melanoma 60.2%

N#Cc1c(NC(=O)c2cccc(C(F)(F)F)c2)sc2c1CCC(O)=C2
inactive: NCI-H23 lung 22.3% | NCI-H226 lung 54.7% | NCI-H322M lung 49.2% | HOP-62 NSCLC 55% | NCI-H460 lung 30.3% | HOP-92 NSCLC 11.2% | NCI-H522 lung 11.2% | A549/ATCC NSCLC 35.7% | 786-0 renal 62.1% | COLO 205 colon 90.2% | DU-145 prostate 50.1% | K-562 leukemia 14.5% | MALME-3M melanoma 19.3% | MDA-MB-231 breast 39.6% | RXF 393 renal 50.7% | SF-268 CNS 38.6% | SF-295 CNS 35.3% | SF-539 CNS 48.1% | UACC-257 melanoma 30.1% | M14 melanoma 36.8%

O=C(c1ccc(Cl)cc1)C1[C@H](c2ccccc2Br)[C@@H](c2ccccc2)NC12C(=O)Nc1ccc(Br)cc12 (stereo not given in full)
active: NCI-H23 lung 3.35% | NCI-H460 lung 2.66% | HOP-92 NSCLC 4.57% | NCI-H522 lung -24.4% | A549/ATCC NSCLC 0.826% | 786-0 renal -2.24% | COLO 205 colon -49.6% | K-562 leukemia 6.68% | MDA-MB-231 breast 2.81% | RXF 393 renal -26.1%
inactive: NCI-H226 lung 12.5% | NCI-H322M lung 41.6% | HOP-62 NSCLC 31.2% | DU-145 prostate 29.7% | MALME-3M melanoma 50.1% | SF-268 CNS 32.7% | SF-295 CNS 14.9% | SF-539 CNS 30.2% | UACC-257 melanoma 10.3% | M14 melanoma 27.5%

COC[C@@H](CC(C)C)N=C1NC(=O)/C(=C/c2ccc3ncsc3c2)N1
inactive: NCI-H322M lung 15.8% | A549/ATCC NSCLC 13.5% | 786-0 renal 23.5% | DU-145 prostate 15.7% | K-562 leukemia 11.8% | SF-268 CNS 16% | SF-295 CNS 23.2% | UACC-257 melanoma 16.2% | M14 melanoma 42.3%
active: NCI-H23 lung -10.5% | NCI-H226 lung -1.9% | HOP-62 NSCLC 3.81% | NCI-H460 lung 7.24% | HOP-92 NSCLC 3.44% | NCI-H522 lung -3.68% | COLO 205 colon -11.8% | MALME-3M melanoma 8.01% | MDA-MB-231 breast 9.26% | RXF 393 renal -36.9% | SF-539 CNS -20.5%

O=C1Nc2ccc(Cl)cc2/C1=C/c1cccc(OCc2ccccn2)c1
inactive: NCI-H23 lung 15.4% | NCI-H322M lung 40.1% | HOP-62 NSCLC 52.1% | A549/ATCC NSCLC 40.1%
active: NCI-H226 lung -21.3% | NCI-H460 lung -16.2% | HOP-92 NSCLC -6.11% | NCI-H522 lung -75.5% | 786-0 renal -14.4% | COLO 205 colon -45.9% | DU-145 prostate 6.01% | K-562 leukemia 0.86% | MALME-3M melanoma -51.9% | MDA-MB-231 breast -50.8% | RXF 393 renal -31.4% | SF-268 CNS 4.23% | SF-295 CNS -42.4% | SF-539 CNS -64.4% | UACC-257 melanoma -0.118% | M14 melanoma -50.5%

COc1cccc(COc2ccc(/C=C3\Oc4cc(O)ccc4C3=O)cc2)c1
inactive: NCI-H23 lung 46.7% | NCI-H226 lung 51.3% | NCI-H322M lung 89.4% | HOP-62 NSCLC 17.6% | NCI-H460 lung 27.4% | HOP-92 NSCLC 16.3% | NCI-H522 lung 35.9% | A549/ATCC NSCLC 71.4% | COLO 205 colon 113% | DU-145 prostate 31.8% | K-562 leukemia 49.4% | MALME-3M melanoma 14.3% | MDA-MB-231 breast 28.6% | SF-268 CNS 17.2% | SF-539 CNS 30% | UACC-257 melanoma 70.6% | M14 melanoma 35.9%
active: 786-0 renal -58% | RXF 393 renal -19.3% | SF-295 CNS 9.41%

CC(=O)Nc1ccc(-n2cnc3cc(-c4ccc(O)cc4)ccc32)cc1F
active: NCI-H226 lung 9.75% | NCI-H522 lung -42.7% | COLO 205 colon -11.4% | K-562 leukemia 6.14% | RXF 393 renal -0.397% | SF-295 CNS 2.75% | SF-539 CNS -5.18%
inactive: NCI-H23 lung 49.2% | NCI-H322M lung 52% | HOP-62 NSCLC 44.4% | NCI-H460 lung 10.5% | HOP-92 NSCLC 55.1% | A549/ATCC NSCLC 33.8% | 786-0 renal 32.4% | DU-145 prostate 34% | MALME-3M melanoma 65.6% | MDA-MB-231 breast 34.7% | SF-268 CNS 40.6% | UACC-257 melanoma 59.8% | M14 melanoma 35.5%

N#Cc1c(NC(=O)c2ccc(C(F)(F)F)c(Cl)c2)sc2c1CCC(=O)C2
active: NCI-H23 lung -60.9% | NCI-H226 lung -26.4% | HOP-62 NSCLC -56.5% | NCI-H460 lung -10.1% | HOP-92 NSCLC -55.3% | NCI-H522 lung -71.2% | 786-0 renal -48.2% | COLO 205 colon -94% | K-562 leukemia 0.454% | MALME-3M melanoma -56.9% | MDA-MB-231 breast -87.5% | RXF 393 renal -86.3% | SF-268 CNS -22.7% | SF-295 CNS -88.9% | SF-539 CNS -87.6% | UACC-257 melanoma -23.3% | M14 melanoma -68.8%
inactive: NCI-H322M lung 39.7% | A549/ATCC NSCLC 19.3% | DU-145 prostate 19.5%
